From PubChem BioAssay AID1851 (National Center for Advancing Translational Sciences (NCATS), 2009)
Values joined by “and” are separate entries in the source; they are usually repeats but may differ in a detail not shown here. Equal entries are not always repeated. Out of some 16,000 compounds screened, about 2,600 (16%) were called active. Not shown: some 20% with an inconclusive outcome. Calls come from the whole dose curve; as a rule, active = well fitted curve in the direction sought with a large enough effect; inconclusive = small, poorly fitted or top-dose-only effect, or effect the other way; inactive = no such curve, though single readings can be large or run the other way. The list is a sample of the results. Some compounds were tested as several samples or in several runs, with calls that do not always agree.

molecular target: Cytochrome P450 2D6 (Homo sapiens) (UniProt P10635); test: Cytochrome panel assay with activity outcomes; conditions: recombinant CYP, pro-luciferin dealkylation, luminescence, p450-cyp2d6; series mostly up to 57.1 µM; activity, negative = inhibition: at the top concentration
% is set by controls: 0 for no effect and ±100 for the full control effect.

Cytochrome P450 2D6 (Homo sapiens), sequence (P10635 whole entry, looked up): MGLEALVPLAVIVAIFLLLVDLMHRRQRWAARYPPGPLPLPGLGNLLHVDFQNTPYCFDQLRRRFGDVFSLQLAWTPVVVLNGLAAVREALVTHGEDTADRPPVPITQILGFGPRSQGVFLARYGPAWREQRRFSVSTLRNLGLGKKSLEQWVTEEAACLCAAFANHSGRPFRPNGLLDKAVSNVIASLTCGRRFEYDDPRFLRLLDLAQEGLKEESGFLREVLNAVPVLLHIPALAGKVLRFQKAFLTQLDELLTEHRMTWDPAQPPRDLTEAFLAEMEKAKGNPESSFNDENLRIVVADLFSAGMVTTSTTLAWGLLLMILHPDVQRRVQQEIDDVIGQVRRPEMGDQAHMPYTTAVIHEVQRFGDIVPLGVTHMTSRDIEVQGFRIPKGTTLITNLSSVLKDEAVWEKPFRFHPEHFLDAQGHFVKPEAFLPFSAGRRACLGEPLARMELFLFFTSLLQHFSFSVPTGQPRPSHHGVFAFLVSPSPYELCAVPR

activity, negative = inhibition, inactive:
CC(=O)CC(=O)Nc1ccc2ccccc2c1 15.5% [at 11.4 µM], COCCNc1ncncc1-c1c(C)noc1C 4.62%, COCCn1c(=O)c(-c2cccs2)nc2cnc(Oc3ccccc3)nc21 -9.87%, CCN(CC)c1nc(Nc2ccccc2)nc(Oc2ccc(C(=O)OC)cc2)n1 -6.17%, COc1cccc(Nc2ncc3nc(-c4ccc(Cl)cc4)c(=O)n(CCC#N)c3n2)c1 9.73%, c1c[nH]c(CN2CCOCC2)n1 -10.1% [at 11.4 µM], O=C(CSC1=NCCS1)N1CCN(c2ccc(Cl)cc2)CC1 -27.3%, CCSc1c(C(=O)NC)ccc2c1C(=O)c1ccccc1C2=O -22.2%, COc1ccc(-c2nc3cnc(OC)nc3n(-c3ccc(OC)cc3)c2=O)cc1 5.64%, NC(=O)c1ccc(NC(=O)C2CCCO2)cc1 (configuration not stated) -1.89%, COc1ccc(-c2nn3cnnc3s2)cc1OC -5.22%, Cc1ccc(OCCCC(=O)Nc2ccccc2C(F)(F)F)cc1 -17.2%, Cc1ccc(-c2csc(N/N=C/c3ccco3)n2)cc1 -14.3%, CC(=O)N1CCC2(CC1)CN(C(=O)Nc1cccc(C#N)c1)C2 -3.86%, O=c1c(-c2ccc(Cl)cc2)nc2cnc(N3CCOCC3)nc2n1CCc1ccccc1 3.89%, Oc1ccc(Br)cc1CNn1cnnc1 22.7%, O=C(NCC1CCCO1)C1CCC(=O)N1CCc1ccccc1 (configuration not stated) -12.3%, Cc1ccc(-c2noc(CN3CCN(C(c4ccccc4)c4ccccc4)CC3)n2)cc1 22.1%, Cn1c(=O)c(-c2cccs2)nc2cnc(N3CCNCC3)nc21 -7.69%, O=C(c1cnccn1)N1CCC[C@@]2(CCN(c3ccncc3)C2)C1 4.46%, Cc1n[nH]c(C)c1S(=O)(=O)N1CCC(C(=O)O)CC1 9.86%, Cn1ncc(Cl)c1C(=O)Nc1cccnc1 -14.2%, CCOc1cc(/C=C2/C(=N)N3C=CSC3=NC2=O)ccc1OCCCOc1ccccc1C 1.57%, CC(=O)ON(C(C)=O)S(=O)(=O)c1ccc(Cl)cc1 12.6%, CN1Cc2c(C(=O)OC(C)(C)C)ncn2-c2ccsc2C1=O -3.58%, Cc1nn(-c2ccccc2)c(Cl)c1C(=O)Nc1c(C)n(C)n(-c2ccccc2)c1=O 6.41%, c1ccc(Nc2ncnc3ccc(-c4cccnc4)cc23)cc1 -13.8%, C[C@H]1COC(=O)[C@H]2CCCN2C(=O)[C@@H](C)COC(=O)[C@H](Cc2ccccc2)NC1=O 2.57% [at 11.4 µM], Cc1cc([N+](=O)[O-])nn1Cc1ccccc1F -8.89%, COCCn1c(=O)c(-c2cccc(C#N)c2)nc2cnc(N3CCNCC3)nc21 -6.32%, CCOC(=O)CSC1=C(C#N)C(c2sccc2C)CC(=O)N1 (configuration not stated) 3.89%, O=C(COc1cccc2ccccc12)N1c2ccccc2CCc2ccccc21 -6.12%, CCn1c(SCc2ccc(C(=O)Nc3nccs3)cc2)nnc1-c1ccc(NC(C)=O)cc1 -29.1%, COc1ccc(C2CC(=O)c3cnc(Nc4cc(C)cc(C)c4)nc3C2)cc1 (configuration not stated) -11.6%, O=C(c1cc(Br)ccc1O)c1cc(Br)ccc1O -11.4% [at 11.4 µM], CC(C)(C)NC[C@@H](O)c1ccc(O)c(CO)n1 -1.17% [at 11.4 µM], CC(=O)Nc1nc2ccccc2n1Cc1ccccc1 -11.8%, C=CC[C@@H]1C=C[C@@H](O/N=C\[C@@H](OC)[C@H](C)/C=C\CC(=O)OC)[C@@H](CO)O1 4.18% [at 11.4 µM], CCN1CCN(Cc2ccc(NC(=O)Nc3cccs3)cc2)CC1 -18.6%, Cc1ccccc1C(=O)N1CCc2ccccc2C1 -16.4%, Cc1ccc2nc(SCC(=O)Nc3nnc(SCC(N)=O)s3)[nH]c2c1 -2.41%, C[C@](N)(Cc1ccc(O)c(O)c1)C(=O)O -0.0132%, CC(C)C(NS(=O)(=O)c1cccc2nsnc12)C(=O)N1CCc2ccccc2C1 (configuration not stated) -3.17%, O=C(Cc1ccccc1)N/N=C/c1ccccc1OCc1ccc(Cl)cc1 -27.7%, O=C(NC1CCCCC1)c1sc(=S)n2c1[nH]c(=O)c1ccccc12 -18.8%, CN(C)CCOC(=O)c1ccc(N)cc1 11.9% [at 11.4 µM], C/C(=N\NC(=O)c1ccc(Cl)cc1)c1ccc(Br)s1 -11.7%, CCOc1ccc2nc(NC(=O)c3ccc(S(=O)(=O)N4CCOCC4)cc3)sc2c1 -6.21%, C#CCCCO/N=C1/C[C@@H](O)[C@@H](O)[C@@H]2[C@@H]3C(=O)N(CC)C(=O)[C@H]3CC[C@H]12 14.7% [at 11.4 µM], NS(=O)(=O)c1ccc(CCNC(=O)C2CCCN2C(=O)OCc2ccccc2)cc1 (configuration not stated) -16.8%, Nc1cc(-c2nn[nH]n2)ccc1F -3.01%, COc1ccc(COc2ccsc2C(=O)Nc2ccc(Cl)c(Cl)c2)cc1 -13.6%, Nc1nonc1-c1noc(CCCN2C(=O)c3ccccc3C2=O)n1 -6.39%, CC(C)CNC(=S)N1CCN(C)CC1 0.99%, CN(C)CCNC(=O)Cn1nc(-c2ccc(Cl)cc2)ccc1=O -16.6%, C=CCNc1sc(C(=O)c2ccccc2)c(N)c1C#N -15.1%, O=C(C[C@@H](c1ccccc1)N1CCCCC1)c1ccccc1 -19.2% [at 11.4 µM], CCOC(=O)N/N=C1/C[C@@H](O)[C@@H](O)[C@@H]2[C@@H]3C(=O)N(C4CCCCC4)C(=O)[C@H]3CC[C@H]12 -11.9% [at 11.4 µM], Cc1cc(=O)[nH]c(-n2[nH]c3c(c2=O)CCCC3)n1 -15.2%, CNc1nc(-c2cccc(C#N)c2)nc2ccccc12 8.46%, Cc1ccc(C)c(CN2C(=O)C3CCCN3c3ccc(C#N)cc32)c1 (configuration not stated) -24.5%, COc1cccc2c1C(=O)c1c(O)c3c(c(O)c1C2=O)C[C@@](O)(C(=O)CO)C[C@H]3O[C@H]1C[C@@H](N)[C@H](O)[C@@H](C)O1.[W] 4.97% [at 11.4 µM], COC(=O)[C@@]1(Cc2ccc(OC)cc2)[C@H]2c3cc(C(=O)N4CCCC4)n(CCn4cc([N+](=O)[O-])nc4C)c3C[C@H]2CN1C(=O)c1ccccc1 -0.835%, COc1ccc(OCCSc2ncn[nH]2)cc1 -13.2%, CNC[C@@H](SC)c1ccc(O)c(O)c1 2.56% [at 11.4 µM], Cc1nn(Cc2c(F)c(F)c(F)c(F)c2F)c(C)c1NC(=O)c1cccc(COc2ccc(Cl)cc2)c1 -24.2%, CNC(=S)N1CCN(c2cccc(OC)c2)CC1 -11.4%, Nc1ccc(S(=O)(=O)Nc2ncccn2)cc1 -3.37% [at 25.6 µM], CC(C)[C@@H](OCc1ccccc1)[C@H](C)/C=N\OC[C@@H](O)[C@@H]1O[C@@H]2OC(C)(C)O[C@@H]2[C@H]1O 15.3% [at 11.4 µM], O=C(O)C[C@H](Cc1ccc2c(c1)OCO2)C(=O)O -3.42% [at 11.4 µM], CCCC(=O)N1CCN(c2ccc(NC(=O)c3sc4ccccc4c3Cl)cc2)CC1 19.9%, CC1CCN(c2ccc(/C=N/n3nnnc3N)cc2[N+](=O)[O-])CC1 2.33%, O=C(CN1C(=O)C2C3C=CC(C3)C2C1=O)Nc1ccc(C(=O)O)cc1 (configuration not stated) 1.81%, CCCCCCCCCCCCCCCCCCc1ccc(C(=O)/C=C\C(=O)O)cc1 2.49%, Cc1cc(OC(=O)c2ccc(Cl)cc2Cl)nc(C)n1 -22.9%, COc1ccc(CCNC(=O)c2nnn(CC(=O)Nc3ccccc3C)c2N)cc1OC -23.3%

AC50, inactive:
Brc1[nH]nc2ccccc12, Cc1nc(-c2c(C(F)(F)F)noc2-c2ccc(O)cc2O)cs1

AC50, active:
CCOc1ccccc1NC(=O)CSc1nnc(-c2cnccn2)n1C 12.6 µM, C[C@@H](CN1c2ccccc2Sc2ccccc21)N(C)C 2 µM and 316 nM, C[C@H](NCCC(c1ccccc1)c1ccccc1)c1ccccc1 0.158 µM, CN1CCN([C@@H]2Cc3ccccc3Sc3ccc(Cl)cc32)CC1 0.398 µM, COc1cc2nc(SCc3ccc(Cl)cc3Cl)n(Cc3cccs3)c(=N)c2cc1OC 2.24 µM, COc1ccc2nc(N3CCCC(C(=O)NCCCN4CCN(C)CC4)C3)sc2c1 (configuration not stated) 11.2 µM, COC(=O)[C@@]1(Cc2ccccc2)[C@H]2c3cc(C(=O)N(C)C)n(Cc4c(CO)[nH]cc(C)c4=O)c3C[C@H]2CN1C(=O)c1ccccc1 12.6 µM, CCOC(=O)Nc1ccc(NCc2ccc(F)cc2)nc1N 31.6 µM, c1ccc(CNc2nc(-c3ccc4c(c3)OCO4)nc3ccccc23)cc1 12.6 µM, Nc1nnc(SCCOc2cccc(Br)c2)s1 11.2 µM, Cc1cccc(NC(=O)CC2Nc3cccc4cccc(c34)NC2=O)c1 (configuration not stated) 14.1 µM, C1CCC(N=C(NC23CC4CC(CC(C4)C2)C3)N2CCOCC2)CC1 0.631 µM, O=C(NCCCN1CCc2ccccc2C1)C1CCN(S(=O)(=O)N2CCCC2)CC1 7.94 µM, CC1=CC(C)(C)Nc2ccc(CSc3ccccc3)cc21 0.631 µM, Cc1ccc(-c2csc3ncnc(NCCN4CCOCC4)c23)cc1 2.82 µM, Clc1ccc(COn2c(-c3ccccc3)nc3ccccc32)cc1 15.8 µM, CC(C)c1ccc(CN(C(=O)C2COc3ccccc3O2)C2CCS(=O)(=O)C2)cc1 (configuration not stated) 14.1 µM, CC1(C)SC(=S)N(Cc2ccc3c(c2)OCO3)C1N(O)C(=O)NC1CCCCC1 (configuration not stated) 2.24 µM

AC50, inactive and 7.94 µM (active):
CC1=NS(=O)(=O)c2cc(Cl)ccc2N1
